Shown are actives, neighbours in structure and some others; about 0.51% of the full set was active somewhere.
FMDV RLuc: antivirals against foot and mouth disease virus replicon. FMDV replicon cells, Renilla luciferase signal. Potency, µM (top dose mostly 57.5 µM), most hits filed as inhibitors. 120,000 tested, 0.32% active. AID 1745857; further: nearly all actives have a fitted effect of over 55% in size
FMDV antiviral: antivirals against foot and mouth disease virus | 120,000 tested, 0.23% active | Potency, µM (series often up to 57.5 µM), actives largely listed as inhibitors | FMDV antiviral cell assay, firefly luciferase signal | AID 1745856; further: nearly all actives have a fitted effect of over 60% in size
Numbers stand for hits; . = inactive; ? = inconclusive; [ ] = remark or other dose. The call rests on the fitted dose curve.

SMILES	FMDV RLuc	FMDV antiviral
CCc1ccc(-c2nc(C)c(C(C)=O)s2)cc1	.	.
Cc1ccccc1OCC(O)CN1CCN(c2nccs2)CC1 (configuration not stated)	.	.
C[C@H]1O[C@@H](O[C@H]2CC[C@]3(C=O)[C@H]4CC[C@]5(C)[C@H](C6=CC(=O)OC6)CC[C@]5(O)[C@@H]4CC[C@]3(O)C2)C[C@H](O)[C@@H]1O	0.251µM	?
CN1CCN(c2oc(-c3ccc(C(C)(C)C)cc3)nc2C#N)CC1	.	.
O=C(Nc1nc(-c2ccc(Cl)cc2)cs1)c1ccc(CN2CCOCC2)cc1	?	14.1µM
Cc1cccc(C(=O)NCCCN(C)CC(F)(F)F)n1	.	.
Cc1ccc(S(=O)(=O)N2CCc3cc(C(=O)Nc4ccc(C(F)(F)F)cc4)ccc32)cc1	.	.
Fc1cccc(-c2nc(COc3ccccc3F)co2)c1	.	.
CC[N+](C)(CC)CC(C[N+](C)(CC)CC)OCc1ccccc1	.	.
CNC(=O)c1ccccc1OCc1coc(-c2cccc(F)c2)n1	25µM	?
COc1cc(-c2noc(-c3ccc(Br)cc3)n2)cc(OC)c1OC	.	.
COCC(=O)NC1CCN(Cc2nnnn2-c2ccccc2)CC1	.	.
COc1cccc(C2/C(=C(\O)c3ccc4c(c3)OCCO4)C(=O)C(=O)N2CCc2ccccc2)c1 (configuration not stated)	.	.
CN(C)C(=S)Cc1ccccc1	.	.
Cn1c(=O)c2c(nc(Cl)n2CC(=O)c2ccc(C(C)(C)C)cc2)n(C)c1=O	11.2µM	?
CCOC(=O)Cn1nc(C)c(NC(=O)COc2ccc(Cl)cc2C)c1C	10µM	?
Cc1ccnc(NS(=O)(=O)c2ccc(NC(=O)c3nc(SC(C)C)ncc3Cl)cc2)n1	.	.
Cc1cc(C)c2[nH]c(C)c(CN3CCC(C)CC3)c(=O)c2c1	.	.
COc1cc(OC)c(NC(=O)NCc2ccc3c(c2)CCN3C(=O)c2ccccc2)cc1Cl	22.4µM	.
COc1ccc(-c2cc(C(F)(F)F)nc(NCc3ccccc3)n2)cc1	3.98µM	?
Cc1ccccc1NC(=O)c1sc2nc3c(cc2c1N)CN(Cc1ccccc1)CC3	?	.
COC(=O)c1sc2nc(N3CCOCC3)c3c(c2c1N)CCN(C)C3	.	.
Cc1ccc(C(=O)Oc2cccc(C)c2C)cc1Br	.	.
Cc1ccc(CN(C)Cc2cc(=O)oc3ccc(C)cc23)cc1	.	.
Cc1ccccc1NC(=O)c1sc2nc3c(cc2c1N)CN(C(C)C)CC3	14.1µM	?
SMILES	FMDV RLuc	FMDV antiviral
Cn1c(=O)[nH]c(=O)c2c1nc(N1CCCCCC1)n2Cc1ccccc1F	.	.
CC(C)(C)c1noc(Cn2cnc3ccc(Cl)cc3c2=O)n1	.	.
CCOc1ccc(-c2cc(C(=O)O)c3ccccc3n2)cc1	?	.
Cc1nc2cc(-c3ccccc3)nn2c(C)c1CCC(=O)NCCc1ccccc1	.	?
CCOc1ccc(-c2nc(CSCC(=O)N3CCN(c4cccc(C(F)(F)F)c4)CC3)c(C)o2)cc1	?	28.2µM
CN(C)CCCNC(=O)c1cc(-c2ccc(-c3ccccc3)cc2)nc2ccccc12	8.91µM	.
CCCCOC(=O)c1ccc(NC(=O)c2ccc3c(c2)CCCN3S(C)(=O)=O)cc1	22.4µM	28.2µM
COc1ccc(NC(=O)c2ccc(Cl)cc2)c2cccnc12	.	.
Cc1nc(CN2CCN(S(=O)(=O)c3ccccc3Cl)CC2)cs1	.	.
CCCCc1ccc(NC(=O)c2ccc3c(c2)CCN3S(=O)(=O)CC)cc1	25.1µM	8.91µM
Cn1c(=O)c2c(ncn2CC(=O)Nc2nc(-c3cccc4ccccc34)cs2)n(C)c1=O	.	.
CCN1/C(=C/C=C/c2sc3ccccc3[n+]2CC)Sc2ccccc21	?	3.16µM
CC(c1ccccc1)N(C)C(=O)CSc1nc2ccccc2o1 (configuration not stated)	.	.
COc1ccc(C(=O)OCCN(C)C(C)(C)C)cc1OC	.	.
Cc1cccc(N2CCN(S(=O)(=O)c3csc(C(N)=O)c3)CC2)c1C	8.9µM	13µM
COc1cc(C(=O)Nc2ccccc2-c2nc(-c3ccccc3)no2)cc(OC)c1OC	.	.
COc1ccc(NC(=O)Cn2c(=O)oc3cc(S(=O)(=O)N4CCC(C)CC4)ccc32)c(OC)c1	10µM	?
O=C(O)CCC(=O)N1N=C(c2ccsc2)CC1c1ccc(Br)cc1 (configuration not stated)	.	.
Cc1nc2ccccc2c(=O)n1-c1ccc(NC(=O)c2cccc([N+](=O)[O-])c2)cc1	.	.
Cc1nc(/C=C/C(=O)N2CCN(c3cccc(C(F)(F)F)c3)CC2)cs1	20µM	?
CN(C)Cc1ccccc1CNC(=O)Cc1nn(C)c(=O)c2ccccc12	.	.

Bioassay records: PubChem BioAssay, National Center for Advancing Translational Sciences (NCATS)
